Screening results: PubChem BioAssay, Pan Lab, Icahn School of Medicine at Mount Sinai
ROC1-CUL1 inh: inhibitors of human ROC1-CUL1 ubiquitin ligase activity. P62877+Q13616. AID 1347404. inhibition, % at 10 µM. in vitro K48 di-Ub FRET, acceptor:donor ratio, 45 min. 140,000 compounds, 0.6% hits; in the data active means inhibition above about 25%
* marks the source's active call; other numbers are inactive results. Only a selection was taken, and hits are over-represented in it overall.

`C=CCn1c(=N)c(C(=O)NCc2ccc(C)cc2)cc2c(=O)n3ccccc3nc21` gave ROC1-CUL1 inh 9.
Cc1ncc(CN2CC[C@@H](N3CCN(c4ccccn4)CC3)[C@H](O)C2)cn1 was read as ROC1-CUL1 inh 2.
Screening N#CC1=C(c2ccccc2)CC(C(F)(F)F)=NC1=S returned ROC1-CUL1 inh 6.
`Cc1cc(/C=c2/sc3n(c2=O)C(c2ccc(F)cc2)C2=C(N=3)c3ccccc3CC2)c(C)n1-c1ccc(C(=O)O)cc1` (configuration not stated) gave ROC1-CUL1 inh 0.
Screening O=C1CC(=O)c2sc3nc(-c4cccs4)cc(-c4ccc(F)cc4)c3c2N1 returned ROC1-CUL1 inh 26*.
For CCCS(=O)(=O)N1CC(=O)N(c2ccccc2C)C(C)(C(=O)NC2CCCC2)C1 (configuration not stated) the results were ROC1-CUL1 inh 2.
For Cc1c(C(c2ccc(Br)cc2)C2C(=O)Oc3ccccc3C2=O)c(=O)n(-c2ccccc2)n1C (configuration not stated) the results were ROC1-CUL1 inh -3.
Screening CC(=O)Nc1ccc(N2N=C(C)CC2=O)cc1 returned ROC1-CUL1 inh 28*.
For CC(C)Oc1ccc(C(=O)C2C(=O)C(=O)N(c3ccccn3)C2c2ccc(Cl)cc2)cc1 (configuration not stated) the results were ROC1-CUL1 inh -4.
`CCCCN1C(=O)C(=O)N(c2ccccc2)C1=S` gave ROC1-CUL1 inh 1.
`O=C(O)c1ccc(Cl)c(-c2ccc(/C=N/Nc3ccccc3)o2)c1` gave ROC1-CUL1 inh 2.
For CN(CCC(=O)/C=C/c1cccc(F)c1)CCc1ccc2c(c1)OCO2 the results were ROC1-CUL1 inh 50*.
Screening CCCCc1[nH]nc2c1C1(CCN(C)CC1)C(C#N)C(=N)O2 (configuration not stated) returned ROC1-CUL1 inh -3.
Screening N=C1/C(=C/c2cccc(OC(=O)c3ccc(F)cc3)c2)C(=O)N=C2SC(c3cccs3)=NN12 returned ROC1-CUL1 inh 28*.
`O=C(O)c1cccc(S(=O)(=O)O)c1` gave ROC1-CUL1 inh 2.
For CCCCCOc1ccc(C2C(C(=O)c3cc4ccccc4o3)C(=O)C(=O)N2c2nc3ccc(OCC)cc3s2)cc1OC (configuration not stated) the results were ROC1-CUL1 inh -6.
For O=C(NNc1ccc([N+](=O)[O-])cc1[N+](=O)[O-])c1cccc2ccccc12 the results were ROC1-CUL1 inh -9.
CCOC(=O)c1ccc(-c2ccc(/C=C3/C(=N)N4N=C(c5ccc(C)cc5)SC4=NC3=O)o2)cc1 was read as ROC1-CUL1 inh 2.
Screening Cn1cc(/C=N/NC(=O)COc2ccc(Cl)cc2Cl)c2ccccc21 returned ROC1-CUL1 inh -1.
`N#C/C(=C\c1ccccc1)S(=O)(=O)c1ccccc1` gave ROC1-CUL1 inh 0.
`CCOc1ccc2nc(SCC(=O)Nc3ccc4nc(SCC(=O)N5CCOCC5)sc4c3)sc2c1` gave ROC1-CUL1 inh 8.
`Clc1ccc(Nc2nc(Cl)nc(N3CCOCC3)n2)nc1` gave ROC1-CUL1 inh 6.
Screening COc1ccc2c(c1)-c1nc(NC(=O)c3ccccc3F)sc1CC2 returned ROC1-CUL1 inh 2.
For CC(C)C1=NN2C(=N)/C(=C\c3cn(Cc4cccc5ccccc45)c4ccccc34)C(=O)N=C2S1 the results were ROC1-CUL1 inh 9.
For C=C(C)C1CC=C(C)/C(=N/NC(=O)c2ccccc2Cl)C1 (configuration not stated) the results were ROC1-CUL1 inh 7.
`CCOc1cc(C(=O)Nc2ccccc2Oc2ccccc2)cc(OCC)c1OCC` gave ROC1-CUL1 inh -3.
Screening CC(C)c1n[nH]c2c1CN(Cc1ccc(Sc3nncn3C)o1)CC2 returned ROC1-CUL1 inh 0.
For C1=C(CCNCc2ccccn2)CCCC1 the results were ROC1-CUL1 inh 6.
Screening Oc1ccc(-c2nc3ccccn3c2Nc2ccc3c(c2)OCCO3)cc1 returned ROC1-CUL1 inh 0.
Screening COc1cc(/C=C2\C(=O)N(c3cccc(F)c3)N=C2C)ccc1O returned ROC1-CUL1 inh 0.
Screening CCOc1ccc(C2CC(=O)NC(NC(=O)c3cccc(Cl)c3)=N2)cc1 (configuration not stated) returned ROC1-CUL1 inh -8.
Screening COc1cc(N2CCCC2)c(OC)cc1C=C1C(=O)c2ccccc2C1=O returned ROC1-CUL1 inh 48*.
`Cc1cccc(NC(=O)CCn2nc(C)c3c(C)n(-c4ccccc4)nc3c2=O)c1C` gave ROC1-CUL1 inh -4.
For O=C(O)c1cc2oc3ccccc3c3ccccc3oc2cc1C(=O)Nc1cccc(Cl)c1 the results were ROC1-CUL1 inh 40*.
Screening CCCNc1nc2c(c(=O)n(C)c(=O)n2C)n1Cc1ccccc1 returned ROC1-CUL1 inh 6.
Screening O=C(CCN1N=C(c2ccccc2)CCC1=O)NCCc1ccc(Cl)cc1 returned ROC1-CUL1 inh -7.
Screening COc1ccc(C=C2C(=O)c3ccccc3C2=O)cc1O returned ROC1-CUL1 inh -2.
CCOC(=O)c1cccc(NC(=O)C(C)CC)c1 (configuration not stated) was read as ROC1-CUL1 inh -12.
For O=C(Cn1c2c(c3ccccc31)CCCC2)N1N=C(C(F)F)CC1(O)C(F)F (configuration not stated) the results were ROC1-CUL1 inh 11.
`CCc1ccc(NC(=O)N2c3ccccc3Sc3ccccc32)cc1` gave ROC1-CUL1 inh 8.
For Cc1occc1C(=O)Nc1ccc(Cl)cc1F the results were ROC1-CUL1 inh -5.
Cc1ccccc1N1OC2C(=O)N(c3ccccc3Cl)C(=O)C2C1c1ccc(N(C)C)cc1 (configuration not stated) was read as ROC1-CUL1 inh -7.
